High-throughput results: PubChem BioAssay, National Center for Advancing Translational Sciences (NCATS)
Hits are enriched below; roughly 3.4% of the tested compounds scored in any of these assays.
FBPA Giardia inh = Giardia lamblia aldolase inhibition. A8B2U2. purified Giardia FBPA. Potency, µM (series often up to 59.6 µM), inactives show at the top dose activity, negative = inhibition, actives largely listed as inhibitors. 290,000 compounds, 0.71% hits; also: nearly all actives have a fitted effect of over 55% in size
Target sequence (A8B2U2 whole entry, looked up): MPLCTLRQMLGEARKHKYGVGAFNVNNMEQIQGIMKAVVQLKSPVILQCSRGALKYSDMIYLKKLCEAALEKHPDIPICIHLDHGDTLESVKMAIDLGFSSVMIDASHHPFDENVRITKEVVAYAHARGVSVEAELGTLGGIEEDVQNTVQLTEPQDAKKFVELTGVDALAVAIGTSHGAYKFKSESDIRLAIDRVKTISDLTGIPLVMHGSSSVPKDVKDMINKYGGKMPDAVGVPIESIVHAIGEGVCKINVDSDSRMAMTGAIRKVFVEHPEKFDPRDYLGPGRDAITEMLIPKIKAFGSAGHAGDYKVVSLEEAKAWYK
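40 nM FBPA preincubated 10 min at RT with compound (up to 57.5 uM final), then substrate plus GAPDH/TPI/NAD/arsenate coupling and diaphorase/resazurin added. Fluorescence read after 20 min at RT, 525/598 nm.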
AmpC no deterg = AmpC beta-lactamase inhibition without detergent; AID 485341; 330,000 compounds, 0.52% hits; P00811; Potency, µM (doses to about 57.1 µM), without a hit: top-dose activity change, negative = inhibition, most hits filed as inhibitors; AmpC nitrocefin hydrolysis, absorbance 480 nm, 0.0001% Triton;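 also: plate controls were no compound for no effect and no enzyme for full effect; nearly all actives have a fitted effect of over 20% in size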
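AmpC (5.3 nM in the dispensed reagent) in 20 mM phosphate pH 7.0 with 0.01% (detergent screen) or 0.0001% Triton X-100 was preincubated with compounds for 15 min at room temperature. Nitrocefin was then added from an 800 uM solution, and hydrolysis was followed at 480 nm.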
Sm TGR block = inhibitors of Schistosoma mansoni thioredoxin glutathione reductase; purified TGR, DTNB reduction, TNB absorbance 405 nm; Potency, µM (series often up to 114 µM), for the others: at the top dose activity change, negative = inhibition, actives largely listed as inhibitors; 360,000 compounds, 3% hits; AID 485364; also: nearly all actives have a fitted effect of over 60% in size
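Kinetic colorimetric format: TGR-catalysed, NADPH-driven DTNB reduction monitored via TNB absorbance. Enzyme dispensed at 20 nM; compound exposure 15 min at room temperature before reaction start.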
AmpC detergent = AmpC beta-lactamase inhibition with detergent present; P00811; AmpC hydrolysis of nitrocefin, absorbance 480 nm, 0.01% Triton; Potency, µM (highest dose often 114 µM), for inactives: at the top dose activity change, negative = inhibition, most hits filed as inhibitors; 370,000 compounds, 0.041% hits;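 also: 0% = no-compound wells and -100% = no-enzyme wells; nearly all actives have a fitted effect of over 25% in size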
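20 mM phosphate pH 7.0 + 0.01% (detergent screen) or 0.0001% Triton X-100; 5.3 nM AmpC reagent; cpd preinc 15 min RT; nitrocefin (800 uM stock) to start; A480 q20 s × 4 min; Activity was normalised to no-enzyme and no-compound control wells.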
RE007 growth inh = less growth of the S. pombe RE007 Vpr strain; 360,000 compounds, 0.21% hits; S. pombe RE007 Vpr strain, BacTiter-Glo ATP luminescence, 24 h; Potency, µM (top dose mostly 92.2 µM), inactives show at the highest dose activity change, negative = less growth, most hits filed as inhibitors; AID 651644; active = well fitted falling curve with a large enough effect; inconclusive = small, poorly fitted or top-dose-only effect; inactive = no such curve, though single readings can be large or run the other way; also: nearly all actives have a fitted effect of over 50% in size
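Fission yeast RE007 carrying one integrated HIV-1 vpr copy, seeded at OD 0.01 in PMG+AL medium with 23 nL pinned compound. Grown 24 h at 30 degrees; viability read by BacTiter-Glo luminescence after 5 min.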
Starred values were filed as active, the others as inactive; ! = repeats disagree. Unless noted, calls follow the shape of the dose curve; as a rule, active = well fitted curve in the direction sought with a large enough effect; inconclusive = small, poorly fitted or top-dose-only effect, or another doubt; inactive = no such curve, though single readings can be large; an effect the other way counts as inactive or inconclusive. Unless noted, % is scaled to controls: 0 for no effect and ±100 for the full control effect; potency is read from the fitted curve at half-maximal effect.

`O=C(/C=C/c1ccc([N+](=O)[O-])cc1)/C=C/c1ccco1` gave FBPA Giardia inh -6%, AmpC no deterg 20µM*, Sm TGR block 4.5µM* and AmpC detergent -11%.
Screening O=C(c1cccc2cccc(O)c12)N1CCCCC1 returned FBPA Giardia inh inconclusive, AmpC no deterg -13%, Sm TGR block 40µM*, AmpC detergent inconclusive and RE007 growth inh inconclusive.
O=C(c1ccccc1)N1N=C(c2ccco2)CC1c1cccs1 (stereo not given) was read as FBPA Giardia inh 0%, AmpC no deterg -24%, Sm TGR block 35µM*, AmpC detergent -2% and RE007 growth inh -12%.
CC(C)c1ccc(S(=O)(=O)c2nnn3c2nc(NCCc2ccccc2)c2sccc23)cc1 was read as Sm TGR block 0% and AmpC detergent -4%.
Screening C/C(=N\NC(=O)COc1ccccc1-c1ccccc1)c1ccc(O)cc1O returned FBPA Giardia inh 12%, AmpC no deterg -36%, Sm TGR block -5%, AmpC detergent -7% and RE007 growth inh 15%.
For O=C(CSc1ncccn1)N/N=C/c1ccccc1[N+](=O)[O-] the results were FBPA Giardia inh 6%, AmpC no deterg -11%, Sm TGR block 5%, AmpC detergent 7% and RE007 growth inh 3%.
COc1cccc(NC(=O)CC(C)=O)c1 was read as FBPA Giardia inh 7%, AmpC no deterg -20%, Sm TGR block -9%, AmpC detergent inconclusive and RE007 growth inh 11%.
`COc1ccccc1NC(=O)c1csc2c1CCC(C)C2` (stereo not given) gave FBPA Giardia inh -2%, AmpC no deterg 199%, Sm TGR block 50µM*, AmpC detergent 6% and RE007 growth inh -27%.
For CC(=O)N=c1c(C#N)cc2c(=O)n3cccc(C)c3nc2n1Cc1ccco1 the results were FBPA Giardia inh -1%, AmpC no deterg -29%, Sm TGR block 28µM*, AmpC detergent 2% and RE007 growth inh 0%.
`CCOc1cc(C)c(S(=O)(=O)Nc2ccc(F)cc2)cc1C` gave FBPA Giardia inh -12%, AmpC no deterg -23%, Sm TGR block -17%, AmpC detergent inconclusive and RE007 growth inh inconclusive.
`COc1ccc(CN2CCN(C(C)C(=O)NC(C)c3ccc(F)cc3)CC2)cc1F` (stereo not given) gave FBPA Giardia inh -6%, AmpC no deterg 92%, Sm TGR block -7%, AmpC detergent -12% and RE007 growth inh 1%.
For CCOc1cc(C2Nc3ccccc3C(=O)N2c2ccccc2)ccc1O (stereo not given) the results were FBPA Giardia inh 3%, AmpC no deterg -38%, Sm TGR block 2%, AmpC detergent inconclusive and RE007 growth inh -5%.
For CSc1ccccc1-c1ccc2nccn2c1 the results were RE007 growth inh -7%.
`CCc1ccc2oc(C(=O)NCc3ccc(S(N)(=O)=O)cc3)c(C)c2c1` gave FBPA Giardia inh -5%, AmpC no deterg -49%, AmpC detergent 2% and RE007 growth inh 1%.
COc1ccc2c(c1)CCC(C)N2S(=O)(=O)c1ccc(C2CNC(=O)C2)cc1 (stereo not given) was read as FBPA Giardia inh -1%, AmpC no deterg 126%, Sm TGR block -16%, AmpC detergent 9% and RE007 growth inh 6%.
CCc1cccc2c(C(=O)COC(=O)c3ccc(O)cc3)c[nH]c12 was read as FBPA Giardia inh 3%, AmpC no deterg 28µM*, Sm TGR block -10%, AmpC detergent -11% and RE007 growth inh 10%.
For Cn1ccc(NC(=O)CCl)n1 the results were FBPA Giardia inh -6%, AmpC no deterg -5%, Sm TGR block 14µM*, AmpC detergent 9% and RE007 growth inh 3%.
`Cc1cc(C)c(NC(=S)N2CCN(c3ccc([N+](=O)[O-])cn3)CC2)cc1C` gave FBPA Giardia inh 5%, AmpC no deterg -15%, Sm TGR block 0%, AmpC detergent -12% and RE007 growth inh 10%.
